Calls of active or inactive are those of the source. How the source made its calls: active means hit-call score of the fitted dose curve at least 0.9, where 1 is the maximum; inactive means score below 0.9.
Columns and labels:
[1] = ATG_GLI_CIS: Attagene CIS-FACTORIAL HepG2 Assay for human Zinc Finger Protein GLI1 (AID 2282945); conditions: HepG2, Attagene cis-factorial reporter mRNA, GLI element; actives raise or lower the signal
Summary of the method: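 Bidirectional curve fits relative to DMSO, using reporter mRNA levels from RT-PCR plus capillary electrophoresis. Cells were HepG2 transiently carrying cis-regulated reporter constructs, harvested 24 h after dosing.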

[2] = ATG_GRE_CIS: Attagene CIS-FACTORIAL HepG2 Assay for human Glucocorticoid Response Elements (GRE) (AID 2282947); conditions: HepG2 GRE cis-reporter, Attagene multiplex mRNA; actives raise or lower the signal
Summary of the method: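 Reporter transcripts read by RT-PCR with capillary electrophoresis fluorescence after a 24 h chemical exposure of HepG2 cells transiently transfected with multiple cis-element reporter units. Gain or loss fitted against DMSO.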

[3] = ATG_ISRE_CIS: Attagene CIS-FACTORIAL HepG2 Assay for human Interferon Regulatory Factor 1 (IRF1) binding to an Interferon-Stimulated Response Element (ISRE) (AID 2282948); conditions: HepG2 ISRE cis-reporter (Attagene), mRNA transcription readout; actives raise or lower the signal
Summary of the method: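 Signal reflects induction or loss of ISRE-linked reporter mRNA in transiently transfected HepG2 cells after a 24 h treatment, detected by fluorescent RT-PCR fragments on capillary electrophoresis and normalised to DMSO.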

[4] = ATG_M_32_CIS: Attagene CIS-FACTORIAL HepG2 Assay for M32 Transcription Factor (Internal Marker) (AID 2282949); conditions: HepG2 Attagene cis-factorial M32 reporter, mRNA; actives raise or lower the signal;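 further: background control marker of the multiplexed CIS panel rather than a real target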
Summary of the method: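 HepG2 human liver cells transiently transfected with cis-promoter-driven multiple reporter transcription units, dosed 24 h. Reporter mRNA quantified by RT-PCR, FAM-labelled primer extension, HpaI digest and capillary electrophoresis; bidirectional fit versus DMSO baseline.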

[5] = ATG_M_06_CIS: Attagene CIS-FACTORIAL HepG2 Assay for M06 Transcription Factor (Internal Marker) (AID 2282950); conditions: HepG2 Attagene CIS-FACTORIAL M06 internal marker reporter; actives raise or lower the signal
Summary of the method: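 Fluorescence-labelled RT-PCR products from cis-promoter reporter units, cut with HpaI and resolved by capillary electrophoresis, give the signal. Cells are human HepG2, dosed for 24 h. Serves as background control, fitted relative to DMSO.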

[6] = target: Hypoxia-inducible factor 1-alpha (Homo sapiens) (UniProt Q16665); test: ATG_HIF1a_CIS: Attagene CIS-FACTORIAL HepG2 Assay for human Hypoxia Inducible Factor 1 (HIF1A) (AID 2282951); conditions: HepG2 Attagene cis-factorial HIF1a reporter transcription; actives raise or lower the signal
Summary of the method: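 HepG2 cells transiently transfected with multiple cis-regulated reporter transcription units measure endogenous transcription factor activity. After 24 h exposure, reporter mRNA is quantified by RT-PCR with 6-FAM labelling, HpaI digestion and capillary electrophoresis. Bidirectional fitting against DMSO.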

[7] = target: Hepatocyte nuclear factor 6 (Homo sapiens) (UniProt Q9UBC0); test: ATG_HNF6_CIS: Attagene CIS-FACTORIAL HepG2 Assay for human Hepatocyte Nuclear Factor 6 (HNF6) (AID 2282952); conditions: HepG2 Attagene cis-factorial HNF6 reporter transcription; actives raise or lower the signal
Summary of the method: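 Twenty-four-hour chemical treatment of reporter-transfected HepG2 cells precedes RNA isolation, DNase-treated reverse transcription and PCR of reporter sequences. Labelled fragments are sized by capillary electrophoresis and fitted bidirectionally versus DMSO.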

[8] = target: Heat shock factor protein 1 (Homo sapiens) (UniProt Q00613); test: ATG_HSE_CIS: Attagene CIS-FACTORIAL HepG2 Assay for human Heat Shock Transcription Factor 1 (HSE) (AID 2282953); conditions: HepG2 HSE cis-reporter, Attagene RNA transcription; actives raise or lower the signal
Summary of the method: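 After a 24 h incubation with test chemical, transfected HepG2 cells were harvested for RNA; reporter transcripts were measured by RT-PCR and capillary electrophoresis. Values reflect gain or loss of signal relative to DMSO.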

[9] = ATG_MRE_CIS: Attagene CIS-FACTORIAL HepG2 Assay for human Metal Responsive Element (MRE) (AID 2282954); conditions: HepG2 MRE cis-reporter transcription, Attagene multiplex; actives raise or lower the signal
Summary of the method: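 Endogenous MRE-dependent transcription read as reporter mRNA in transiently transfected human HepG2 cells at 24 h. RNA reverse-transcribed, PCR-amplified, labelled and resolved by capillary electrophoresis; gain or loss relative to DMSO.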

[10] = ATG_PBREM_CIS: Attagene CIS-FACTORIAL HepG2 Assay for human Phenobarbital-responsive Enhancer Module (PBREM) (AID 2282955); conditions: HepG2 PBREM cis-reporter, Attagene multiplexed transcription; actives raise or lower the signal
Summary of the method: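 HepG2 cells transiently transfected with multiple cis-regulated reporter units measure endogenous transcription factor activity; 24 h compound exposure. Reporter mRNA quantified by RT-PCR, fluorescent labelling, HpaI digestion and capillary electrophoresis; bidirectional fit versus DMSO.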

Measured: AC50

Chain of Hepatocyte nuclear factor 6 (Homo sapiens) (Q9UBC0 whole entry, looked up, the tested form may be a part): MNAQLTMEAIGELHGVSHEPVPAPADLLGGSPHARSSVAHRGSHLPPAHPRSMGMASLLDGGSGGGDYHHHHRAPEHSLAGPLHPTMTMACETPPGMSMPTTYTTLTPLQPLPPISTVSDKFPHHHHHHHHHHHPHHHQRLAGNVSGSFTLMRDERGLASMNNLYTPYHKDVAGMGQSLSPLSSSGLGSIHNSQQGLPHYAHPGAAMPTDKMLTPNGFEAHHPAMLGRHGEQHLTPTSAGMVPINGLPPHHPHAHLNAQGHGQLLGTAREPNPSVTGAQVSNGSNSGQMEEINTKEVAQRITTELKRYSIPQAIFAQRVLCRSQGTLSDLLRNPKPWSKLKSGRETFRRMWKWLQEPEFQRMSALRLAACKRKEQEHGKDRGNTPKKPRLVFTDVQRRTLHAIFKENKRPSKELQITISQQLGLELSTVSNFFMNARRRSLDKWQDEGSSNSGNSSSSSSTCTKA
Chain of Heat shock factor protein 1 (Homo sapiens) (Q00613 whole entry, looked up): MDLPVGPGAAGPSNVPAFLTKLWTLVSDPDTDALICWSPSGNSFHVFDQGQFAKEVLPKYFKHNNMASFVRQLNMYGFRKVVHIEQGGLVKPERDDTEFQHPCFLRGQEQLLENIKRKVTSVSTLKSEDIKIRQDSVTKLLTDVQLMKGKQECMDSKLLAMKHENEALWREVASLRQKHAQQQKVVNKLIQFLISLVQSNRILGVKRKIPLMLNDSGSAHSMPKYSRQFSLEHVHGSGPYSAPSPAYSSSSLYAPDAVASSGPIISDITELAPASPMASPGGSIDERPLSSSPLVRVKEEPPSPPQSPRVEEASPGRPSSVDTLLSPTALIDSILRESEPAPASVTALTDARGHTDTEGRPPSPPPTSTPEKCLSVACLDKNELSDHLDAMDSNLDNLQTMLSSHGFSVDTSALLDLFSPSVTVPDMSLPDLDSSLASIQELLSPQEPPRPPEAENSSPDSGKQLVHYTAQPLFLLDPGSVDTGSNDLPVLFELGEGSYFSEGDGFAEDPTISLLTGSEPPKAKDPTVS
Chain of Hypoxia-inducible factor 1-alpha (Homo sapiens) (Q16665 whole entry, looked up): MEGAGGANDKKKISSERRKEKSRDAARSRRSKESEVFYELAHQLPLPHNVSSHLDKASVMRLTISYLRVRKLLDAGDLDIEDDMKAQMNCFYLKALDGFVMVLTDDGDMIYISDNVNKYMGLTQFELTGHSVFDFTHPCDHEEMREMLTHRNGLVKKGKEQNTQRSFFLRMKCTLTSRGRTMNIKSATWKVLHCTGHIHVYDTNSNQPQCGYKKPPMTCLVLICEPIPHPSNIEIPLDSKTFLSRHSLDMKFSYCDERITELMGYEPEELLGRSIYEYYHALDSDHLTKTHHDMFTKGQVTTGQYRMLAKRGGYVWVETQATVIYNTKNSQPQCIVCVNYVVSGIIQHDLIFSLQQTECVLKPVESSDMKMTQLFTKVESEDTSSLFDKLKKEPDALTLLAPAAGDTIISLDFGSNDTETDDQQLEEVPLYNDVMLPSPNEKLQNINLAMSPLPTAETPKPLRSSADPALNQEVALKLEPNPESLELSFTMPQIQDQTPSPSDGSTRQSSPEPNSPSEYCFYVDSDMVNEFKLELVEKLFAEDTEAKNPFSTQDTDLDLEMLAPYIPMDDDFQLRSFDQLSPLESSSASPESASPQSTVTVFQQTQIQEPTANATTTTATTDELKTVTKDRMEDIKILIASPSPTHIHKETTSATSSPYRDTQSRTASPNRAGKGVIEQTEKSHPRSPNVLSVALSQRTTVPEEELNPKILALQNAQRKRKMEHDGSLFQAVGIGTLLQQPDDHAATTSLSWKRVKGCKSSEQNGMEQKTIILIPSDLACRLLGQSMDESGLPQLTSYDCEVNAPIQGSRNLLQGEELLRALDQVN

CCOP(=O)(OCC)Oc1nc(Cl)c(Cl)cc1Cl
not listed: [10]
inactive: all other assays above

COc1cc(OC)nc(NC(=O)NS(=O)(=O)c2ncccc2OCC(F)(F)F)n1
not listed: [10]
inactive: all other assays above

CC1(C)CCC(=Cc2ccc(Cl)cc2)C1(O)Cn1cncn1 (configuration not stated)
not listed: [10]
inactive: all other assays above

C=C(C)CN(CC)c1c([N+](=O)[O-])cc(C(F)(F)F)cc1[N+](=O)[O-]
not listed: [10]
inactive: all other assays above

O=C(O)c1c(Cl)ccc2cc(Cl)cnc12
not listed: [10]
inactive: all other assays above

Nc1c(Cl)c(F)nc(OCC(=O)O)c1Cl
not listed: [10]
inactive: all other assays above

CC(C)N1C(=O)c2ccccc2NS1(=O)=O
not listed: [10]
inactive: all other assays above

CCCC(=NOCC)C1=C(O)CC(CC(C)SCC)CC1=O (configuration not stated)
not listed: [10]
inactive: all other assays above

CCN(CC)c1nc(C)cc(OP(=S)(OC)OC)n1
active: [6] 50 µM | [9] 50 µM
not listed: [10]
inactive: all other assays above

Cc1ccc(N=CN(C)C=Nc2ccc(C)cc2C)c(C)c1
not listed: [10]
inactive: all other assays above

CCOc1nc(F)cc2nc(S(=O)(=O)Nc3c(Cl)cccc3Cl)nn12
not listed: [10]
inactive: all other assays above

CC(C)Oc1cccc(NC(=O)c2ccccc2C(F)(F)F)c1
active: [9] 28.7 µM
not listed: [10]
inactive: all other assays above

CC(C)(C)C(=O)C(Oc1ccc(Cl)cc1)n1cncn1 (configuration not stated)
not listed: [10]
inactive: all other assays above

CCOC(=O)C(C)OC(=O)c1cc(Oc2ccc(C(F)(F)F)cc2Cl)ccc1[N+](=O)[O-] (configuration not stated)
not listed: [10]
inactive: all other assays above

COC(=O)NC(=S)Nc1ccccc1NC(=S)NC(=O)OC
active: [10] 21.3 µM
inactive: all other assays above

CO/N=C(/C1=NOCCO1)c1ccccc1Oc1ncnc(Oc2ccccc2Cl)c1F
active: [3] 4.82 µM | [8] 17.8 µM | [9] 8.64 µM | [10] 5.03 µM
inactive: all other assays above

CS(=O)(=O)c1ccc(C(=O)C2C(=O)CCCC2=O)c([N+](=O)[O-])c1
not listed: [10]
inactive: all other assays above

CCCCOCN(C(=O)CCl)c1c(CC)cccc1CC
not listed: [10]
inactive: all other assays above

Cc1nc(N(C)C)nc(OC(=O)N(C)C)c1C
not listed: [10]
inactive: all other assays above

COc1ccc(-c2ccccc2)cc1NNC(=O)OC(C)C
active: [2] 13.2 µM | [6] 22.8 µM | [8] 50 µM | [9] 22.7 µM
not listed: [10]
inactive: all other assays above

Nc1c(Cl)c(Cl)nc(C(=O)O)c1Cl
not listed: [10]
inactive: all other assays above

N#Cc1c[nH]cc1-c1cccc2c1OC(F)(F)O2
active: [9] 8.67 µM
not listed: [10]
inactive: all other assays above

CCOP(=S)(OCC)Oc1nc(Cl)n(C(C)C)n1
not listed: [10]
inactive: all other assays above

COc1cc(Cl)c(OC)cc1Cl
not listed: [10]
inactive: all other assays above

CC(C)C1(C)N=C(c2ncccc2C(=O)O)NC1=O (configuration not stated)
not listed: [10]
inactive: all other assays above

OC(c1ccc(Cl)cc1)(c1ccc(Cl)cc1)C(Cl)(Cl)Cl
not listed: [10]
inactive: all other assays above

Nc1cnn(-c2ccccc2)c(=O)c1Cl
not listed: [10]
inactive: all other assays above

Clc1nc(Cl)nc(Nc2ccccc2Cl)n1
not listed: [10]
inactive: all other assays above

O=c1n(Cl)c(=O)n(Cl)c(=O)n1Cl
not listed: [10]
inactive: all other assays above

C=CCOC(=O)C(C)(C)OC(=O)c1cc(-n2c(=O)cc(C(F)(F)F)n(C)c2=O)ccc1Cl
not listed: [10]
inactive: all other assays above

COCC(C)N(C(=O)CCl)c1c(C)csc1C (configuration not stated)
not listed: [10]
inactive: all other assays above

Cc1cnc(C2=NC(C)(C(C)C)C(=O)N2)c(C(=O)O)c1 (configuration not stated)
not listed: [10]
inactive: all other assays above

COC(=O)N(C(=O)N1CO[C@@]2(C(=O)OC)Cc3cc(Cl)ccc3C2=N1)c1ccc(OC(F)(F)F)cc1
active: [9] 2.11 µM
not listed: [10]
inactive: all other assays above

COCc1cnc(C2=NC(C)(C(C)C)C(=O)N2)c(C(=O)O)c1 (configuration not stated)
not listed: [10]
inactive: all other assays above

CCNC(=O)NC(=O)C(C#N)=NOC
not listed: [10]
inactive: all other assays above

Source: PubChem BioAssay (EPA / NIEHS)
